In ChEMBL document CHEMBL3988442, “University of Dundee, Small-Polar-MMV Screening Library” (2021):

target: Shiga toxin 2 (Escherichia coli O157:H7) (UniProt P09385+P09386); assay: E. coli 0.157:H7 Shiga Toxin SOP - stx2 screening assay; format: functional; design: scale not given: direction of the effect not stated beside the values; settings: 30 µM

Going from `CS(=O)(=O)CCSc1cccc(C#N)c1` to `CNS(=O)(=O)c1cccc(CNC(=O)c2c(C)oc(C)c2C)c1`, the Percent Effect falls from 4.17% to -67.3%.

Going from `C=Cn1ncc(CN2C[C@@H]3CCCN3C[C@H]2CCSC)c1C` to `Cc1cnn(CC2CCCCN2CCn2cncn2)c1` (stereo not given), the Percent Effect falls from -18.3% to -38%.

Going from `CC(C)c1n[nH]c(C(=O)Nc2ccnn2C(C)C)c1Br` to `Cc1cnn(CC(C)NCc2nc(-c3ccco3)no2)c1` (stereo not given), the Percent Effect rises from -15.3% to 2.91%.

Going from `CN(C)CC(=O)N1C[C@H]2CCC[C@@]2(COc2ccccn2)C1` to `Fc1cnc(N2C[C@H]3CCC[C@@]3(COc3ccccn3)C2)nc1`, the Percent Effect falls from 13.5% to 2.51%.

Compared with `CC(C)c1ncc2c(n1)CN(Cc1nc(-c3ccoc3)no1)CC2`, `Cn1cc(CN2CCc3nc(-c4ccccn4)nc(O)c3C2)cn1` is lower in Percent Effect: -1.63% for the first, -24.6% for the second.

First: O=C(CCNC(=O)c1ccccc1N1CCOCC1)NC1CCCC1
Second: c1cn2c(n1)CN(CC1CC1)CC(CN1CCOCC1)C2 (stereo not given)
The Percent Effect of the first is lower: -19.9% for the first, -18% for the second.

Compared with `COc1ccc(C)cc1NC(=O)Nc1cnc(N2CCN(C)CC2)nc1`, `Cn1ccnc1CN1CCN(c2ccc(C#N)cn2)CC1` is lower in Percent Effect: -18.8% for the first, -34.8% for the second.

First: O=C1CO[C@@H]2CN(Cc3cccs3)C[C@H]2N1CC1CC1
Second: c1cc(C2CCCN2Cc2nnnn2C2CC2)cs1 (stereo not given)
The Percent Effect of the first is lower: -3.56% for the first, 5.22% for the second.

Compared with `CC(C)C(NC(=O)NCCNc1ccccn1)c1cccs1` (stereo not given), `O=C(Cn1cccnc1=O)NCCc1ccc2c(c1)OCCO2` is lower in Percent Effect: 3.04% for the first, -33.8% for the second.

Going from `CCOCCCn1c(NC(=O)c2scnc2C)nc2ccccc21` to `CCn1cnnc1C1CCN(C(=O)c2cnc3ccccc3n2)CC1`, the Percent Effect rises from -30.2% to -10.9%.

Compared with `O=C(c1ccncc1)N1CCCn2c(CN3CCCCC3)nnc2C1`, `CCn1ccnc1CN1CCCN(C(=O)c2cc(Cl)c[nH]2)CC1` is lower in Percent Effect: -4.1% for the first, -18.9% for the second.

Going from `Cc1nccn1CCCC(=O)N1CCC(Nc2cccnn2)CC1` to `CN1CCN(C(=O)Cc2cccc(F)c2)Cc2cccnc21`, the Percent Effect falls from -6.43% to -29.8%.

First: Cc1cnc(C(=O)N(CCN(C)C)Cc2ccc(Cl)cc2)cn1
Second: CS(=O)(=O)c1ccc(NC(=O)NCc2ccc3c(c2)CCC3)cn1
The Percent Effect of the first is higher: 5.25% for the first, -9.09% for the second.

Compared with `Cc1cc(C(=O)N2CCc3nnc(N)cc3C2)c(C)n1C1CC1`, `CCc1noc(C2CCCCN2C(=O)c2ccoc2C)n1` (stereo not given) is lower in Percent Effect: -1.08% for the first, -33.6% for the second.

Going from `CCc1nnc(CN2CCN(C(=O)c3cc4ccccc4[nH]3)CC2)o1` to `CN1CCN(Cc2ccccc2CNC(=O)c2ccc(Br)cc2)CC1`, the Percent Effect falls from 8.5% to 0.652%.

First: CN1CCN(Cc2nc3ccccc3[nH]2)[C@H]2CS(=O)(=O)C[C@H]21
Second: Cc1cccc(CN2C[C@@H]3CN(C(=O)NC(C)C)C[C@@H]3C2=O)c1
The Percent Effect of the first is higher: -6.1% for the first, -52.1% for the second.

First: COc1ccc(CN2CCn3c(CNS(C)(=O)=O)nnc3C2)cc1
Second: CCc1nc2n(n1)CC(NCc1nc(C)ccc1O)CC2 (stereo not given)
The Percent Effect of the first is lower: -6.04% for the first, 11.7% for the second.

Compared with `COc1cc(CCC(=O)NC2CC2)ccc1OCC(F)(F)F`, `CCO[C@@H]1CO[C@@]2(CCCN(C(=O)COc3ccccc3OC)C2)C1` is lower in Percent Effect: 30.2% for the first, -25.3% for the second.

First: CS(=O)(=O)N1CCC(Oc2ccc(C(=O)N3CCSCC3)cc2Cl)CC1
Second: CS(=O)(=O)N1CCOCC2(CCN(C(=O)c3cccnc3)CC2)C1
The Percent Effect of the first is higher: 11.9% for the first, -13.1% for the second.

Compared with `Cc1csc(N2CCCN(C(=O)C(C)n3ccnc3)CC2)n1` (stereo not given), `Cc1noc(C)c1CNC(=O)N1CCC(CO)CC1` is higher in Percent Effect: -6.32% for the first, -4.58% for the second.
